Assay outcomes (PubChem BioAssay)
LASV entry inh – inhibitors of Lassa virus binding or cell entry. Lassa virus pseudotype entry inhibition, cell reporter. Potency, µM (top dose mostly 37.9 µM), inactives show at the top dose activity change, negative = inhibition, actives largely listed as inhibitors. hit rate 1.2% among 300,000. AID 540256; calls by dose curve; tested in HEK293 cells; further: potency means the concentration at half of the fitted maximal effect; nearly all actives have a fitted effect of over 50% in size
FMDV antiviral – blocks foot and mouth disease virus; FMDV antiviral cell-based qHTS; AID 1159524; hit rate 1.2% among 410,000; Potency, µM (top dose mostly 57.9 µM), inactives show top-dose activity change, negative = inhibition, usual class: inhibitors; calls by dose curve; tested in HEK293T cells; further: read-out not given here; potency means the concentration at half of the fitted maximal effect; nearly all actives have a fitted effect of over 45% in size
HCMV antiviral – human cytomegalovirus inhibition | AID 1259415 | activity change, negative = inhibition, % at 57.5 µM | HFF cells, HCMV-luciferase reporter, 72 h; hits give low values | hit rate 4.5% among 410,000; in the data active means activity change below about -60%; inconclusive means no clear call, values can overlap the other calls; inactive means above about -39%
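Screen run at 2 compound doses on HFFs infected with reporter HCMV, MOI 1 PFU/cell. Luciferase activity from cell lysates at 72 h post infection gave inhibition relative to buffer-only and Salinomycin wells.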
MARV entry inh – Marburg virus entry inhibition; AID 540276; hit rate 1.8% among 300,000; Marburg virus pseudotyped entry inhibition, cell reporter; Potency, µM (titrated, usually from 37.8 µM), for the others: at the top dose activity change, negative = inhibition, actives largely listed as inhibitors; calls by dose curve; tested in HEK293 cells; further: potency means the concentration at half of the fitted maximal effect
* hit, by the source's call; ? = inconclusive; nt = not tested or not shown; ! = not active in a repeat; [ ] = remark or other dose. Rows were chosen to be rich in hits. Some 6.2% of all compounds tested hit in one or more screens of this group. On the % scale 0 is the no-effect control and ±100 the full control effect.

SMILES	LASV entry inh	FMDV antiviral	HCMV antiviral	MARV entry inh
Cc1ccc(NS(=O)(=O)c2cccc3cccnc23)c(Br)c1	3%[46.1 µM]	8%	-82*	-9%[46.1 µM]
NC(CSC1(c2ccc(Cl)cc2)c2ccccc2-c2ccccc21)C(=O)O (configuration not stated)	-3%	-23%	-6	1%
COc1cc(C(=O)NC2CCCCC2)ccc1OC1CCN(C(C)=O)CC1	-13%[46.1 µM]	2%	37	1%[46.1 µM]
CCOc1ccc(C(=O)Nc2ccc(S(=O)(=O)N(Cc3ccccc3)c3ccccc3)cc2)cc1	-25%[46.1 µM]	-12%	-61*	?
CC(=O)OC1C(O)C2=C3C4(C)C1C(C)(C)C(=O)CC4C3(O)C(OC(C)=O)C1(CC1C)C2=O (configuration not stated)	nt	22µM*	-26	nt
Cc1nnc(SC(C)C(=O)N2CCc3ccccc32)s1 (configuration not stated)	3%	0%	-33	?
O=C(NC(=S)NNC(=O)c1ccccc1O)c1ccccc1	-13%[46.1 µM]	0%	119	-13%[46.1 µM]
CC(=O)O[C@]1(C(C)=O)CC[C@H]2[C@@H]3C=C(Cl)C4=CC(=O)[C@@H]5C[C@@H]5[C@]4(C)[C@H]3CC[C@@]21C	16µM*	?	-90*!	?
O=C(/C=C\c1ccc2c(c1)OCO2)NC1CC(=O)N(c2cccc(F)c2)C1 (configuration not stated)	16%[46.1 µM]	-9%	-22	nt
COc1ccccc1C(=O)n1nc(-c2ccccc2)nc1NCc1ccc(Cl)cc1	-17%[46.1 µM]	-2%	18	?
Cc1ccc(C2c3[nH]c4ccccc4c3CCN2C(=O)CSCc2ccc(F)cc2)cc1 (configuration not stated)	?	-22%	-8	nt
COc1ccc(CNc2nc3ccccc3n2CCN2CCCCC2)cc1	-9%[46.1 µM]	-6%	-7	?
COCCn1c(N2CCN(c3ccc(OC)cc3)CC2)nc2c1c(=O)n(C)c(=O)n2C	?	-1%	-10	-5%
CCOc1ccccc1CNC(=O)c1ccc2nc(Cc3ccc(OC)cc3)oc2c1	-20%[46.1 µM]	-27%	-32	nt
Cc1cc(C)nc(S[C@H]2C[C@@H](C(=O)N3CCN(c4ccccc4F)CC3)N(Cc3ccccc3C(F)(F)F)C2)n1	nt	4%	nt	nt
CCOC(=O)Cc1nnc(NC(=O)CSc2ccc(C)cc2)s1	?	0%	25	17%
CC(=O)OCc1c(-c2ccccc2)c2cc([N+](=O)[O-])ccc2n1C	19%[46.1 µM]	-26%	-77*	-28%[46.1 µM]
COc1ccc(-n2cc(CNCCc3cscn3)c(-c3ccccc3Cl)n2)cc1	-27%[46.1 µM]	-6%	-37	?
Fc1ccc(N2CCN(Cc3ccc4c(c3)CN(Cc3cccn3-c3ncccn3)CCO4)CC2)cc1	nt	-12%	nt	nt
Cc1oc(C(C)(C)C)cc1C(=O)NC1CCN(Cc2ccccc2)CC1	?	-21%	-25	10µM*
CC(C)(C)c1ccc(C(=O)NNc2ncccc2-n2cccc2)cc1	nt	-10%	-60*	nt
O=C(C1CCC(Cn2c(=S)[nH]c3ccccc3c2=O)CC1)N1CCN(c2ccccc2)CC1 (configuration not stated)	4%	-16%	?	?
O=C(NCc1ccccc1)C1=C[C@H](c2csc3ccccc23)C[C@H](OCCCCO)O1	nt	-6%	-95*	nt
CCN(CC)C(=O)CSc1nc2c(sc(=S)n2-c2ccccc2)c(=O)n1-c1ccc(OC)cc1OC	nt	-5%	-69*	nt
COc1cc(=O)n2c(c1C(=O)N(C)Cc1cscn1)CCN(C(=O)c1ccc(C)cc1C)CC2	nt	3%	nt	nt
SMILES	LASV entry inh	FMDV antiviral	HCMV antiviral	MARV entry inh
COc1ccc(/C=C2\C(=O)ON=C2c2ccccc2)cc1	22%[46.1 µM]	35µM*	0	?
CC(C)(C)NCC(O)COc1ccccc1C1CCCC1 (configuration not stated)	nt	-22%	-78*	nt
Cn1c(=NC(=O)CS(=O)(=O)c2ccccc2)sc2cc([N+](=O)[O-])ccc21	-2%	-12%	-87*	6%[46.1 µM]
CC1(C)CC(NC(=O)c2coc(=O)c(Br)c2)CC(C)(C)N1	-1%	32µM*	85	3%
CC(=O)Nc1cc(C(=O)N2CCCC(C)C2)cc2ncn(CCc3ccccn3)c12 (configuration not stated)	nt	-4%	nt	nt
COc1ccc(-n2c(CN3CCN(C)CC3)nc3ccc([N+](=O)[O-])cc3c2=O)c(OC)c1	nt	-13%	10	nt
COc1ccc2cc3[n+](cc2c1O)CCc1cc2c(cc1-3)OCO2	nt	10µM*	-2	nt
CCOC(=O)c1c(C)[nH]c(C)c1S(=O)(=O)N1CCCC(C(=O)N2CCN(c3cccc(C)c3C)CC2)C1 (configuration not stated)	11µM*	1%	13	nt
CN(CC1CCCO1)S(=O)(=O)c1ccc(C(=O)Nc2nc(-c3ccccn3)cs2)cc1 (configuration not stated)	?	28µM*	nt	?
CCC[C@@H](/C=C/C(=O)OC(C)(C)C)NC(=O)C(F)(F)F	nt	nt	21	nt
CC1(C)CC(C(=O)N2CCOc3ccc(CN4CCC(Oc5cccnc5)CC4)cc3C2)CCO1 (configuration not stated)	nt	-10%	nt	nt
O=C1C2=C(Nc3ccccc3SC2c2ccco2)c2ccccc21 (configuration not stated)	?	0%	29	?
